Assay outcomes as filed in PubChem BioAssay.
KCNQ2 enhance: potentiators of rat KCNQ2 potassium channel; B-score at 10 µM; CHO-K1 KCNQ2, FluxOR thallium flux fluorescence; stronger effect = higher value; AID 2239; 310,000 tested, 0.54% active;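 active = fluorescence ratio B-score at least 3 SD of library B-scores, with initial fluorescence B-score within 3 of them, cut at about 5.3 in these data; same plate scores as AID 2156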;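 note: B-score of peak minus minimum over baseline fluorescence ratio after K+ and Tl+ stimulus; positive B-score means potentiation of KCNQ2 with more thallium influx and brighter signal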
Target sequence (O88943 whole entry, looked up): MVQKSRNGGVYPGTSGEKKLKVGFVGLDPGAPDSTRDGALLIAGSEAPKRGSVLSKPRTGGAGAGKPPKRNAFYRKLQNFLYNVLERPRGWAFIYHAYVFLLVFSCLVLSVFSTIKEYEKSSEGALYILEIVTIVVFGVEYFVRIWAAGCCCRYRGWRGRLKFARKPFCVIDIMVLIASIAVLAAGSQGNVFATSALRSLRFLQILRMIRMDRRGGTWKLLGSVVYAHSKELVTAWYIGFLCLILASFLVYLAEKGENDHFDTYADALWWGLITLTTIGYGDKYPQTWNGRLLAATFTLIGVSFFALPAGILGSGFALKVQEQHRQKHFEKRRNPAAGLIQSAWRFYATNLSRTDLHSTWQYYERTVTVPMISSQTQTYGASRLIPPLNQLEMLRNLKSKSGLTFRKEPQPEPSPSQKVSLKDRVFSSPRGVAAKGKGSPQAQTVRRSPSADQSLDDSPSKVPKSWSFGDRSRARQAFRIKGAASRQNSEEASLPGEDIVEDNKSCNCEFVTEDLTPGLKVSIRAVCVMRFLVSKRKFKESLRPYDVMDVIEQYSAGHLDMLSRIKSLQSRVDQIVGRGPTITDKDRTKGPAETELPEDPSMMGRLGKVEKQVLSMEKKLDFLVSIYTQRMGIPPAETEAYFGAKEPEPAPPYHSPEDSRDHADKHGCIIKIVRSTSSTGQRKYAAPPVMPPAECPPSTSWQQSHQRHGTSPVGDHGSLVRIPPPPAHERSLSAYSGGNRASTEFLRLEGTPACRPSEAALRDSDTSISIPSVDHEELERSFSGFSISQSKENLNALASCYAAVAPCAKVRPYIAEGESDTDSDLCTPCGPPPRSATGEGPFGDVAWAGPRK
KCNQ2 inh: KCNQ2 (rat) channel inhibition; O88943; AID 2156; CHO-K1 KCNQ2, FluxOR thallium flux, 20 min; stronger effect = lower value; 310,000 tested, 1.1% active; B-score at 10 µM;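 active = fluorescence ratio B-score at most minus 3 library SDs, with starting brightness B-score within 2 library SDs, cut at about -5.5 in these data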
The depositor's hits bear a star; i = inactive; / = not tested or not shown. Most compounds without a hit are left out; they make up all but 1.6% or so of the library.

SMILES | KCNQ2 enhance | KCNQ2 inh
COc1ccc(OC)c(-c2nc(C(=O)NCC3CCCO3)cc3c2[nH]c2ccccc23)c1 (configuration not stated) | / | i
Cc1ccc(Cc2nc3ccccc3[nH]2)cc1 | / | i
c1ccc(Nc2nc(NCc3ccco3)c3ccccc3n2)cc1 | / | i
CCOc1c(C)cnc2c1c(=O)n(Cc1ccc(Cl)cc1)c(=O)n2C | -5.9 | -5.9*
CCOCCCn1c(=S)[nH]c2cc(C(=O)N3CCN(c4ccccc4)CC3)ccc2c1=O | 1.2 | i
CCCN(CC1CC1)C(=O)CSc1ncnc2sc(C)c(C)c12 | -6.3 | -6.3*
COc1ccccc1N1CCN(C(=O)c2ccc3c(=O)n(Cc4ccc5c(c4)OCO5)c(=O)[nH]c3c2)CC1 | 1.1 | i
N#CC(c1cccc(C(F)(F)F)c1)(c1ncc(C(F)(F)F)cc1Cl)N1CCOCC1 (configuration not stated) | / | i
COc1ccc(CC(=O)NC(C)C2COc3ccccc3O2)cc1OC (configuration not stated) | 1.5 | i
C=CC[C@H]1CC(C)=C[C@H](CC=C)N1C(=O)c1cc(COc2ccccc2SC)on1 | -5.6 | -5.6*
Brc1csc(/C=N/Nc2nc3ccccc3s2)c1 | 0.57 | i
N#Cc1ccccc1OCC(=O)OCCCOC(=O)COc1ccccc1C#N | 0.71 | i
O=C(NCc1ccccc1)C(c1cccs1)N(Cc1cccs1)C(=O)c1cnccn1 (configuration not stated) | -6 | -6*
COc1ccc(O)c(C(=O)c2cnc3c(c2)CN(C)C(=O)N3)c1 | / | i
Cc1ccc(NC(=O)N(Cc2ccco2)C(C)c2ccco2)cc1C (configuration not stated) | -5.9 | -5.9*
Cc1cccc(N2CCN(C(=O)C3(S(=O)(=O)c4ccc(Cl)cc4)CC3)CC2)c1C | -6.2 | -6.2*
O=C(O)CC(c1ccc(C(F)(F)F)cc1)N1Cc2ccccc2C1=O (configuration not stated) | / | i
CC(=O)N(CCC(Cc1ccccc1)c1ccc2c(c1)OCO2)Cc1ccc(Cl)cc1 (configuration not stated) | -10 | -10*
Clc1ccc(CSc2nncn2-c2ccc3c(c2)OCCO3)cc1 | -7.7 | -7.7*
NC(=O)CSc1ccc(-c2ccc(F)cc2)nn1 | 0.15 | i
CCC(Oc1ccccc1)C(=O)Nc1ccc(S(=O)(=O)Nc2cc(C)on2)cc1 (configuration not stated) | / | i
C=CCn1c(COc2ccc(Cl)cc2)nnc1SCc1ccc(C#N)cc1 | / | i
CCCCCCCCCCOC(=O)Cn1c(COc2ccc(Cl)cc2)[n+](C)c2ccccc21 | / | i
CCN(CC)C(=O)NC1CCCCCCC1 | 0.14 | i
CC(C)(C)N1CC(c2nc3ccccc3n2CCOc2ccccc2)CC1=O (configuration not stated) | 1.5 | i
SMILES | KCNQ2 enhance | KCNQ2 inh
CCCNC(=S)Nc1ccc(Br)cc1 | 2.3 | i
CC(NC(=O)NC1CCCCC1)c1ccccc1 (configuration not stated) | 13* | i
COc1ccccc1CNC(=O)C1CCN(S(=O)(=O)c2ccc(-n3cnnn3)cc2)CC1 | 0.4 | i
CCc1ccc(NC(=O)CCC(=O)Nc2nnc(C(C)C)s2)cc1 | 1.3 | i
Cc1cc(C)c(-c2cc(NC(=O)COC(=O)c3ccc(CO)cc3)n(-c3ccccc3)n2)cc1C | / | i
CCOC(=O)C(=O)Nc1nc(-c2ccccc2)c(-c2ccccc2)o1 | / | i
Cc1ccc(NC(=O)Cc2nnc(SCC(=O)NC3=NCCS3)n2C)cc1 | 0.47 | i
CCN(CC)CCNC(=O)c1c(C)n(-c2ccccc2)c2cc(Br)c(OC)cc12 | -5.8 | -5.8*
CC(=O)Nc1nc(-c2cccc3ccccc23)cs1 | 0.01 | i
S=C(Nc1ccccc1)Nc1ccc(OCc2ccc(Cl)cc2Cl)cc1 | / | i
Cc1nc(SCC(=O)N2CCOCC2)c2c(=O)n(C)c(=O)n(C)c2n1 | 1.1 | i
COCCNC(=O)/C(C#N)=C/c1ccc(O)cc1 | 0.47 | i
CC1CN(C(=O)CCC(=O)NCCCc2ccccc2)c2ccccc2O1 (configuration not stated) | / | i
CCOC(=O)c1cnc2ccc(C)cc2c1Sc1ccc(F)cc1 | -5.5 | -5.5*
O=C(NCc1ccco1)c1nn2c(C(F)(F)F)cc(-c3cccs3)nc2c1Br | -6.8 | -6.8*
COc1ccc(Br)cc1/C=N/Nc1cccc(C(=O)O)c1 | 0.77 | i
COc1ccc(CN(C(=O)CSc2nnc(-c3ccccc3C)o2)c2ccc(F)cc2)cc1 | -6.4 | -6.4*
Cc1ccc(C)c(N=Nc2ccc(O)c3ncccc23)c1 | 2.4 | i
Cc1ccc(N(CC(=O)NCC2CCCO2)C(=O)Cn2nnc(-c3cccs3)n2)cc1 (configuration not stated) | 0.11 | i
Cc1cc2nnc(SCC(=O)NCc3ccco3)n2c2ccccc12 | 8.7* | i
Cc1ccc(C(=O)N[C@@H](C)CN2C3=NC[C@H](C)N3C[C@H]2Cc2ccc(O)cc2)cc1Br | / | i
Cc1ccc(C)c(NC(=O)CN(C)C(=O)c2cc([N+](=O)[O-])ccc2N2CCOCC2)c1 | 0.91 | i
O=C(NCc1cccs1)c1cc(-c2ccccc2)nc2ccccc12 | 0.3 | i
CCC(C)c1ccc(NC(=S)NC2CCN(Cc3ccccc3)CC2)cc1 (configuration not stated) | / | i
O=C(NC(=S)N1CCc2ccccc21)c1ccccc1 | 14* | i
SMILES | KCNQ2 enhance | KCNQ2 inh
O=C(N/N=C/c1cccc(Oc2ccccc2)c1)c1cc[n+]([O-])cc1 | / | i
O=C(NCc1cccc(F)c1F)C1CCC(=O)N(C2CCCCCC2)C1 (configuration not stated) | / | i
Cc1cc2oc(=O)cc(CN3CCCCC3C)c2cc1C(C)C (configuration not stated) | / | i
O=C(C[n+]1cc(Br)cc(Br)c1)c1ccc(Cl)cc1 | / | i
c1ccc2c(Nc3nc4c(s3)CCCC4)cccc2c1 | -7.4 | -7.4*
CCOC(=O)C1=C(COC(=O)[C@@H]2CCCN2S(=O)(=O)c2ccc(C)cc2)NC(=O)NC1C (some centres not stated) | / | i
C=CCSc1nc(C)cc(C(=O)OCC)c1C#N | 0.08 | i
CC/C(=N/O)C(=O)c1ccc(Br)cc1 | / | i
Cc1cc(C)nc(/N=C(/NC(=O)Nc2cccc(Cl)c2)Nc2ccccc2)n1 | -5.8 | -5.8*
Cc1onc(-c2ccccc2)c1C(=O)N/N=C/c1cn(C)c2ccccc12 | -6.4 | -6.4*
O=C(c1cc(-c2ccccc2)nc2ccccc12)N1CCCc2ccccc21 | / | i
COc1ccc2nc(-c3ccc(Cl)cc3)cc(C(=O)O)c2c1 | 1.3 | i
COC(=O)C/C=C/[C@@H](C)[C@@H](/C=N/OC[C@H]1O[C@H](c2ccccc2)C=C[C@@H]1Oc1ccc(OC)cc1)OC | -6.9 | -6.9*
N#Cc1cccc(Nc2c3c(nc4ccccc24)CCC3)c1 | / | i
Cn1cc(SCC(=O)N2CCOCC2)c2ccccc21 | / | i
O=C(NCCN1CCOCC1)c1cccc(S(=O)(=O)NCc2ccccc2)c1 | / | i
CC1CCCN(C(=O)c2ccc([N+](=O)[O-])o2)C1 (configuration not stated) | / | i
